Source: PubChem BioAssay (Tox21)
Inconclusive results are not listed. A call without a number means that no potency is given here. Active and inactive are the calls of the source. Calls come from the whole dose curve; as a rule, active = well fitted activation curve with a large enough effect in the repeat runs; inconclusive = weak or mixed curves; inactive = flat fitted curve, though single readings scatter. Where a SMILES comes first, the peptide text is derived from it.

Assay: A CellTox Green Cytotoxicity Assay to monitor cytotoxicity in HepG2 cells - 24 hour (AID 1224878); note: nearly all actives have a fitted effect of over 45% in size
Settings: CellTox Green fluorescence; series mostly up to 76.8 µM
Text: National Center for Advancing Translational Sciences [NCATS]
NIH Chemical Genomics Center [NCGC]
U.S. Environmental Protection Agency [EPA]
National Institutes of Environmental Health Sciences [NIEHS]
National Toxicology Program [NTP]
Cell-based models are critical for drug discovery. Determining the natural cytotoxic effects resulting from test compounds is an essential research activity. A CellTox Green Cytotoxicity Assay to monitor cytotoxicity in real time of continues cell culture during 40 hours of the compound treatment was used to screen Tox21 10K library compounds in HepG2 cells. CellTox Green Cytotoxicity Assay is a nonlytic, homogeneous, biofluorescent method to measure cytotoxicity in cell culture after experimental manipulation. The assay system uses a proprietary asymmetric cyanine dye that is excluded from viable cells but preferentially stains the dead cell's DNA. […] Viable cells produce no appreciable increases in fluorescence. Therefore, the fluorescence signal produced by the binding interaction with dead cell DNA is proportional to cytotoxicity.
The mixture of HepG2 cell suspension and reagents were dispensed at 600cells/6 ul/well in 1536-well tissue culture treated black solid bottom plates using a Multidrop dispenser. After the assay plates were incubated at a 37 C/5% CO2 incubator for 5 hours, 23 nL of compounds dissolved in DMSO, positive and negative controls was transferred to the assay plate by a pintool work station. The plates were incubated at 37 C for 40 hours. The fluorescence intensity were measured at 0h, 8h, 16h, 24h, 32h and 40h time points using ViewLux plate reader during compound treatment.

SMILES	Potency	cytotoxicity
OCC1CCC(CO)CC1 (stereo not given)	inactive	
CCOCCOCC	inactive	
COC(=O)c1ccccc1C(=O)O	inactive	
CC1CCc2c(N3CCC(O)CC3)c(F)cc3c(=O)c(C(=O)O)cn1c23 (stereo not given)	inactive	
CC(=O)C1C(=O)C=C(C)OC1=O (stereo not given)	inactive	
COC(=O)CCCCC(CCSS/C(CCO)=C(\C)N(C=O)Cc1cnc(C)nc1N)SC(C)=O (stereo not given)	inactive	
c1ccc(-c2nn[nH]n2)cc1	inactive	
O=C[O][Al]([O]C=O)[O]C=O	inactive	
Cc1ccc2c(c1)C(=O)c1ccccc1C2=O	inactive	
C[C@H]1[C@@H](c2ccccc2)NC(=O)N1C	inactive	
COc1cc(/C=C/C(N)=O)cc(OC)c1OC	inactive	
COC(=O)c1cccc(Cl)c1	inactive	
COc1cc2c(cc1OC)CN(C(=O)[C@H](C)N[C@@H](CCc1ccccc1)C(=O)O)[C@H](C(=O)O)C2	inactive	
CC(C)NC(=O)c1ccc(C=O)cc1	inactive	
CC(C)C1OCCN1CCOC(=O)NCCCCCCNC(=O)OCCN1CCOC1C(C)C (stereo not given)	inactive	
C=C(C)[C@@H]1CC=C(C)CC1	inactive	
CC(=O)CCc1ccc(OC(C)=O)cc1	inactive	
C/C=C(\C)C(C)=O	inactive	
CC(C)COC(=O)c1ccccc1	inactive	
O=NN(CCCl)C(=O)NC1CCCCC1	inactive	

SMILES	Potency	cytotoxicity
O=C(O)CONC(=O)c1ccccc1	inactive	
Cc1ccccc1C(N)=O	inactive	
CC1c2ccccc2CN1NC(=O)c1ccc(Cl)c(S(N)(=O)=O)c1 (stereo not given)	inactive	
Cc1c(NC(=O)c2cccnc2)c(=O)n(-c2ccccc2)n1C	inactive	
CC1(C)CC(OC(=O)CCCCCCCCC(=O)OC2CC(C)(C)NC(C)(C)C2)CC(C)(C)N1		-8.38% [at 15.8 µM] (inactive)
CCCCCCCCCCCCCCCCCC#N	inactive	
CCCCCCC1(C)CCC(=O)O1 (stereo not given)	inactive	
O/N=C/C=N/O	inactive	
COc1c2occc2c(OC)c2c(=O)cc(C)oc12	inactive	
C=CCN1C[C@H](C(=O)N(CCCN(C)C)C(=O)NCC)C[C@@H]2c3cccc4[nH]cc(c34)C[C@H]21	inactive	
C/C=C(\C)C(=O)OCCc1ccccc1	inactive	
C/C(CC(C)C)=N\O	inactive	
CC(=O)OCC(=O)Nc1cc(C#N)cc(NC(=O)COC(C)=O)c1Cl	inactive	
O=[N+]([O-])c1c(Cl)cc(Cl)cc1Cl	inactive	
CC(C)[C@H]1CC[C@H](C)C[C@@H]1O	inactive	
O=C(CCCCC(=O)Nc1c(I)cc(I)c(C(=O)O)c1I)Nc1c(I)cc(I)c(C(=O)O)c1I	inactive	
CCOC(CN1CCN(CC(C)C(=O)c2ccccc2)CC1)c1ccccc1 (stereo not given)		-18.2% [at 15.8 µM] (inactive)
CC(CO)(CO)CO	inactive	
O=C(CCCl)NCCc1ccccc1	inactive	
CC(=O)N[C@@H](CO)C(=O)N[C@@H](CC(=O)O)C(=O)N[C@@H](CCCCN)C(=O)N1CCC[C@H]1C(=O)O (Ac-SDKP-OH)	inactive	
